Results from PubChem BioAssay AID1159580 (chemical genetic matrix, 2015).
Values joined by “and” are separate entries in the source; they are usually repeats but may differ in a detail not shown here. Equal values may be shown once. The campaign covered roughly 5,500 compounds. About 2,000 (36%) were called active. Inconclusive results (about 18%) are left out. Rule as the data show it: active = normalized growth mostly below about 0.91 (no sharp cut-off); inconclusive = no clear call, values can overlap the other calls; inactive = mostly above about 0.92. Some of the results follow.

Assay: chemical genetic growth profiling, strain panel (AID 1159580);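 also: tested at 20 µM; growth read once vehicle control cultures reached saturation at 30 °C; 1 = growth at the plate median or of vehicle wells; lower values mean less growth of the strain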
Conditions: growth OD

Measured: normalized growth

COc1ccc(CN(CCN(C)C)c2ccccn2)cc1
inactive: S. cerevisiae deletion strains, locus YJR066W, strain TOR1, stronger effect = lower value 0.997 | S. cerevisiae deletion strains, locus YJR075W, strain HOC1, stronger effect = lower value 0.979 | S. cerevisiae deletion strains, locus YKL009W, strain mrt4, stronger effect = lower value 0.954 | S. cerevisiae deletion strains, locus YKL068W, stronger effect = lower value 0.992 | S. cerevisiae deletion strains, locus YKL085W, strain MDH1 (second series), stronger effect = lower value 0.978 | S. cerevisiae deletion strains, locus YKL085W, strain MDH1, stronger effect = lower value 0.978 | S. cerevisiae deletion strains, locus YKL160W, strain elf1, stronger effect = lower value 1.04 | S. cerevisiae deletion strains, locus YKL190W, strain CNB1, stronger effect = lower value 0.996 | S. cerevisiae deletion strains, locus YKR001C, strain vps1, stronger effect = lower value 0.994 | S. cerevisiae deletion strains, locus YKR026C, strain gcn3, stronger effect = lower value 1.01 | S. cerevisiae deletion strains, locus YKR091W, strain srl3, stronger effect = lower value 1 | S. cerevisiae deletion strains, locus YLL001W, strain dnm1, stronger effect = lower value 1.01 | S. cerevisiae deletion strains, locus YLL026W, stronger effect = lower value 1.02 | S. cerevisiae deletion strains, locus YLL041C, strain sdh2, stronger effect = lower value 1.01 | S. cerevisiae deletion strains, locus YLR027C, strain aat2, stronger effect = lower value 1.02 | S. cerevisiae deletion strains, locus YLR039C, strain RIC1, stronger effect = lower value 0.996 | S. cerevisiae deletion strains, locus YLR058C, strain SHM2, stronger effect = lower value 0.997 | S. cerevisiae deletion strains, locus YLR102C, strain apc9, stronger effect = lower value 0.996 | S. cerevisiae deletion strains, locus YLR113W, strain HOG1, stronger effect = lower value 1.01 | S. cerevisiae deletion strains, locus YLR221C, strain rsa3, stronger effect = lower value 1.01 | S. cerevisiae deletion strains, locus YLR258W, strain gsy2, stronger effect = lower value 1.03 | S. cerevisiae deletion strains, locus YLR262C, strain YPT6 (second series), stronger effect = lower value 1.01 | S. cerevisiae deletion strains, locus YLR262C, strain YPT6, stronger effect = lower value 0.992 | S. cerevisiae deletion strains, locus YLR268W, strain sec22, stronger effect = lower value 0.963 | S. cerevisiae deletion strains, locus YLR320W, strain mms22, stronger effect = lower value 1.02 | S. cerevisiae deletion strains, locus YLR330W, strain CHS5, stronger effect = lower value 0.98 | S. cerevisiae deletion strains, locus YLR342W, strain FKS1 (second series), stronger effect = lower value 0.995 | S. cerevisiae deletion strains, locus YLR342W, strain FKS1, stronger effect = lower value 1.03 | S. cerevisiae deletion strains, locus YLR357W, strain rsc2, stronger effect = lower value 1.03 | S. cerevisiae deletion strains, locus YLR370C, strain arc18, stronger effect = lower value 1.02 | S. cerevisiae deletion strains, locus YLR371W, strain rom2, stronger effect = lower value 0.972 | S. cerevisiae deletion strains, locus YLR384C, strain iki3, stronger effect = lower value 1.02 | S. cerevisiae deletion strains, locus YLR418C, strain cdc73, stronger effect = lower value 1 | S. cerevisiae deletion strains, locus YML016C, strain PPZ1, stronger effect = lower value 0.997 | S. cerevisiae deletion strains, locus YML032C, strain rad52, stronger effect = lower value 0.979 | S. cerevisiae deletion strains, locus YML120C, strain ndi1, stronger effect = lower value 1.02 | S. cerevisiae deletion strains, locus YML124C, strain tub3, stronger effect = lower value 0.991 | S. cerevisiae deletion strains, locus YMR058W, strain fet3, stronger effect = lower value 1 | S. cerevisiae deletion strains, locus YMR078C, strain ctf18, stronger effect = lower value 0.992 | S. cerevisiae deletion strains, locus YMR125W, strain sto1, stronger effect = lower value 1.02 | S. cerevisiae deletion strains, locus YMR129W, stronger effect = lower value 1.01 | S. cerevisiae deletion strains, locus YMR205C, strain PFK2, stronger effect = lower value 1.02 | S. cerevisiae deletion strains, locus YMR223W, strain ubp8, stronger effect = lower value 1.02 | S. cerevisiae deletion strains, locus YMR231W, strain pep5, stronger effect = lower value 1.02 | S. cerevisiae deletion strains, locus YMR307W, strain GAS1, stronger effect = lower value 1.01 | S. cerevisiae deletion strains, locus YNL067W, strain RPL9B, stronger effect = lower value 0.996 | S. cerevisiae deletion strains, locus YNL071W, strain lat1, stronger effect = lower value 1.02 | S. cerevisiae deletion strains, locus YNL128W, strain TEP1, stronger effect = lower value 0.967 | S. cerevisiae deletion strains, locus YNL175C, strain NOP13, stronger effect = lower value 1.01 | S. cerevisiae deletion strains, locus YNL183C, strain NPR1, stronger effect = lower value 0.991 | S. cerevisiae deletion strains, locus YNL197C, strain WHI3, stronger effect = lower value 0.966 | S. cerevisiae deletion strains, locus YNL209W, strain ssb2, stronger effect = lower value 1.04 | S. cerevisiae deletion strains, locus YNL224C, strain SQS1, stronger effect = lower value 0.988 | S. cerevisiae deletion strains, locus YNL233W, strain BNI4, stronger effect = lower value 1 | S. cerevisiae deletion strains, locus YNL248C, strain rpa49, stronger effect = lower value 1.05 | S. cerevisiae deletion strains, locus YNL250W, strain rad50, stronger effect = lower value 0.985 | S. cerevisiae deletion strains, locus YNL271C, strain bni1, stronger effect = lower value 0.992 | S. cerevisiae deletion strains, locus YNL298W, strain CLA4, stronger effect = lower value 0.997 | S. cerevisiae deletion strains, locus YNL307C, strain MCK1, stronger effect = lower value 0.986 | S. cerevisiae deletion strains, locus YNL322C, strain KRE1 (second series), stronger effect = lower value 1.04 | S. cerevisiae deletion strains, locus YNR049C, strain mso1, stronger effect = lower value 1.01 | S. cerevisiae deletion strains, locus YNR052C, strain pop2, stronger effect = lower value 0.993 | S. cerevisiae deletion strains, locus YOL006C, strain TOP1, stronger effect = lower value 1.04 | S. cerevisiae deletion strains, locus YOL012C, strain htz1 0.809 | S. cerevisiae deletion strains, locus YOL147C, strain pex11, stronger effect = lower value 0.988 | S. cerevisiae deletion strains, locus YOR001W, strain rrp6, stronger effect = lower value 0.991 | S. cerevisiae deletion strains, locus YOR061W, strain CKA2, stronger effect = lower value 1 | S. cerevisiae deletion strains, locus YOR069W, strain VPS5, stronger effect = lower value 0.986 | S. cerevisiae deletion strains, locus YOR070C, strain gyp1, stronger effect = lower value 1.02 | S. cerevisiae deletion strains, locus YOR080W, strain dia2, stronger effect = lower value 1.03 | S. cerevisiae deletion strains, locus YOR083W, strain WHI5 (second series), stronger effect = lower value 0.991 | S. cerevisiae deletion strains, locus YOR083W, strain WHI5, stronger effect = lower value 0.998 | S. cerevisiae deletion strains, locus YOR106W, strain vam3, stronger effect = lower value 1.04 | S. cerevisiae deletion strains, locus YOR136W, strain idh2, stronger effect = lower value 1 | S. cerevisiae deletion strains, locus YOR144C, strain elg1, stronger effect = lower value 1 | S. cerevisiae deletion strains, locus YOR184W, strain ser1, stronger effect = lower value 1 | S. cerevisiae deletion strains, locus YOR231W, strain MKK1, stronger effect = lower value 1 | S. cerevisiae deletion strains, locus YOR265W, strain rbl2, stronger effect = lower value 1.02 | S. cerevisiae deletion strains, locus YOR270C, strain vph1, stronger effect = lower value 1.08 | S. cerevisiae deletion strains, locus YOR290C, strain snf2, stronger effect = lower value 1.04 | S. cerevisiae deletion strains, locus YOR316C, strain cot1, stronger effect = lower value 0.988 | S. cerevisiae deletion strains, locus YPL051W, strain arl3, stronger effect = lower value 1.04 | S. cerevisiae deletion strains, locus YPL078C, strain atp4, stronger effect = lower value 1.04 | S. cerevisiae deletion strains, locus YPL106C, strain sse1, stronger effect = lower value 1.04 | S. cerevisiae deletion strains, locus YPL240C, strain hsp82, stronger effect = lower value 1.01 | S. cerevisiae deletion strains, locus YPL241C, strain CIN2, stronger effect = lower value 0.995 and 0.99 | S. cerevisiae deletion strains, locus YPL256C, strain CLN2, stronger effect = lower value 1.05 | S. cerevisiae deletion strains, locus YPR119W, strain clb2, stronger effect = lower value 0.988 | S. cerevisiae deletion strains, locus YPR141C, strain kar3, stronger effect = lower value 0.981 | S. cerevisiae deletion strains, locus YPR163C, strain tif3, stronger effect = lower value 0.988 | S. cerevisiae deletion strains, locus YPR167C, strain met16, stronger effect = lower value 0.983 | S. cerevisiae deletion strains, strain wtn01, stronger effect = lower value 0.984 | S. cerevisiae strains, strain wild type, stronger effect = lower value 0.992
